# In the library only some 5.9% were active in any assay of this set; here they are far more common.
# TGFb inhibitor – qHTS for Inhibitors of TGF-b | HepG2 CAGA-GFP TGF-b/SMAD3 reporter, GFP fluorescence, 18 h; TGF-beta stimulated, 500 pg/mL final | Potency, µM (titrated, usually from 46.1 µM), without a hit: at the highest dose activity, negative = inhibition, actives largely listed as inhibitors | actives 1.2% (n = 410,000); also: % is scaled to controls: 0 for no effect and ±100 for the full control effect; nearly all actives have a fitted effect of over 65% in size
#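 Per well, imaged GFP fluorescence of HEPG2 CAGA-GFP cells gives the signal; cells get compound, then TGF-beta (500 pg/mL final), 18 h at 37 degrees C; %Activity versus -TGF-beta and +DMSO controls.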
# ATXN viability – Viability Counterscreen for Primary qHTS for Inhibitors of ATXN expression. S2 cells (HEK-293 line with an ATXN2-luciferase reporter) viability, CellTiter-Fluor protease fluorescence, 24 h. Potency, µM (highest dose often 56.7 µM), actives largely listed as cytotoxic. actives 0.49% (n = 400,000). AID 651635, 2014; also: nearly all actives have a fitted effect of over 40% in size
# HepG2 viability – qHTS for Inhibitors of TGF-b: Cytotox Counterscreen. actives 0.76% (n = 410,000). AID 588856, 2011. Potency, µM (top dose mostly 46.1 µM), for inactives: at the highest dose activity change, negative = cytotoxicity, actives largely listed as cytotoxic. HepG2 CAGA-GFP viability, ATP luminescence, 18 h
#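 HepG2 CAGA-GFP cells (1000/well, DMEM with 1% FBS) received compound, then TGF-beta at 500 pg/mL final, and were incubated 18 hours at 37 degrees C. Viability was read by CellTiter-Glo luminescence. Media-only wells were set as complete cell-killing and DMSO as no toxicity.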
# KB-3-1 cytotox – qHTS assay for MDR1-selective chemotherapeutics: Primary screen using the parental adenocarcinoma cell KB-3-1 | KB-3-1 viability, CellTiter-Glo ATP luminescence, 72 h | Potency, µM (titrated, usually from 46.1 µM), usual class: cytotoxic | actives 1.4% (n = 400,000); also: % is scaled to controls: 0 for no effect and ±100 for the full control effect; nearly all actives have a fitted effect of over 60% in size
#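 Parental KB-3-1 adenocarcinoma cells in phenol-red-free DMEM with 10% FBS were pin-treated with compounds at several concentrations, incubated 72 h at 37 °C, and viability read by CellTiter-Glo luminescence; concentration-effect curves were fitted after normalization.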
# KB-V1 MDR tox – qHTS assay for MDR1-selective chemotherapeutics: Primary screen using the drug-selected MDR subline cells KB-V1; KB-V1 MDR cells viability, CellTiter-Glo, 72 h; Potency, µM (titrated, usually from 46.1 µM), usual class: cytotoxic; actives 3.4% (n = 400,000); also: % is scaled to controls: 0 for no effect and ±100 for the full control effect; nearly all actives have a fitted effect of over 60% in size
#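 KB-V1 cells (P-gp-expressing MDR subline of KB-3-1) in phenol-red-free DMEM with 10% FBS were exposed to library compounds over a concentration series for 72 h at 37 degrees C. Viability read by CellTiter-Glo luminescence; concentration-effect curves fitted after normalization.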
# ATXN2 expr inh – Primary qHTS for Inhibitors of ATXN expression; AID 1745845, 2022; HEK-293 ATXN2-luciferase reporter, luminescence, 24 h; actives 0.72% (n = 360,000); Potency, µM (doses to about 57 µM), inactives show top-dose activity change, negative = inhibition, hits mostly inhibitors; also: % is scaled to controls: 0 for no effect and ±100 for the full control effect; nearly all actives have a fitted effect of over 55% in size
#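 ATXN2-luciferase reporter cells (luciferase flanked by upstream and downstream ATXN2 gene portions) were treated 24 h at 37 °C with compounds at up to 57 uM. SteadyGlo luminescence gave expression; GF-AFC fluorescence gave viability.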
# An asterisk follows results filed as active; i = inactive; ? = inconclusive; . = no result shown; ! = repeats disagree; [ ] = dose if it differs, or a comment. Calls follow the shape of the dose curve; as a rule, active = well fitted curve in the direction sought with a large enough effect; inconclusive = small, poorly fitted or top-dose-only effect, or another doubt; inactive = no such curve, though single readings can be large; an effect the other way counts as inactive or inconclusive. Potency is read from the fitted curve at half-maximal effect.
SMILES,TGFb inhibitor,ATXN viability,HepG2 viability,KB-3-1 cytotox,KB-V1 MDR tox,ATXN2 expr inh
O=C1/C(=C/c2ccncc2)SC(=S)N1C1CCS(=O)(=O)C1 (centres undefined),?,?,20µM*,?,?,-10%
O=C(c1cccs1)N1CCCc2cc(NS(=O)(=O)c3ccc(Cl)cc3)ccc21,?,?,-8%,i,i,?
COc1ccccc1C1OC(c2cccc([N+](=O)[O-])c2)=NN1C(C)=O (centres undefined),?,i,1%,i,i,-16%
COc1ccc2oc(-c3ccccc3[N+](=O)[O-])cc(=O)c2c1,-17%,i,-8%,?,5.8µM*,-3%
Cc1ccc(C)c(SCC(=O)OC/C(O)=C(\C#N)c2nc3ccccc3[nH]2)c1,-10%,?,-17%,i,i,-19%[11.3 µM]
CCOC(=O)c1sc(C)c2c1NC(C)(c1cccs1)NC2=O (centres undefined),-23%,i,-17%,i,5.2µM*,3%
Cc1ccc2c(/C=C/c3c[nH]c4ccccc34)ccnc2c1C,?,.,-47%,16µM*,7.3µM*,.
C[N+](C)(C)CC/C=C1/c2ccccc2CSc2ccccc21,-22%,i,-16%,i,i,-6%
CC1=C(C(=O)Nc2cccnc2)C(c2ccc(F)cc2)n2nc(-c3cccc(C)c3)nc2N1 (centres undefined),-4%,i,-9%,i,i,14%
CCCCCCn1cc(CN2CC(N3CCCCC3)CS2(=O)=O)nn1 (centres undefined),.,i,.,i,i,13%
CCC(C)c1ccc(NC(=O)c2cccnc2)cc1 (centres undefined),-12%,i,-20%,i,21µM*,49%
CC1CCN(S(=O)(=O)c2ccc3[nH]cc(C(=O)NCc4ccc(F)cc4)c(=O)c3c2)CC1,0%,i,-22%,i,i,8%
CCn1c(CCC(=O)Nc2nc3c(s2)CCCC3)nc2cc(S(=O)(=O)N(C)C)ccc21,-11%,i,-1%,i,23µM*,?
COc1ccc(NS(=O)(=O)c2cc(NC(=O)c3ccc(=O)[nH]c3)ccc2N2CCCC2)cc1,-1%,?,0%,3.7µM*,i,2%
Brc1ccc(CSc2nnc(Cc3c[nH]c4ccccc34)o2)cc1,?,i,-39%,i,18µM*,-19%
C=CCOc1ccc(CN(C)C(=O)c2ccc(CNS(=O)(=O)c3ccc(C)c(C)c3)cc2)cc1,?,i,-17%,13µM*,?,-19%
COc1ccc(OC)c(CNc2nc3ccccc3n2CCN2CCCCC2)c1,-13%,?,-25%,?,4.1µM*,?
Cc1ccc(CNC(=O)Cc2ccc(-n3cccc3)cc2)cc1,-22%,i,-4%,7.3µM*,2.3µM*,3%
O=C(NCC(=O)N1CCN(Cc2ccccc2)CC1)c1cc(Cl)cc([N+](=O)[O-])c1,-35%,i,-4%,23µM*,?,-34%
Cc1ccc(C(C)OC(=O)C2(C)CCC(C(=O)O)C2(C)C)cc1 (centres undefined),.,i,.,.,.,14%
CN1[C@@H]2CC[C@H]1CC(OC(=O)[C@@H](CO)c1ccccc1)C2 (some centres undefined),.,i,.,.,.,.
Cc1ccc(Cl)cc1N(C)C(=O)c1cc2ccc3cccnc3c2[nH]1,11µM*,.,13µM*,.,.,.
Cc1ccc(Cn2ccc(NC(=O)c3cc(-c4cccc(Cl)c4)on3)n2)cc1,-7%,?,-8%,i,15µM*,-20%
Cc1ccc(-c2nc3cc(C)c(Br)c(C)n3c2CC2CCCCC2)cc1,.,i,.,?,i,52%

# Screening results from PubChem BioAssay.
